# Test results: PubChem BioAssay AID2016 (NMMLSC, 2009)
# The campaign covered roughly 330,000 compounds. About 1,700 (0.52%) were called active. This is one part of a sample in which actives are shown more often than they occur. Values without a mark were called inactive.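 How the source made its calls: active means GFP response versus DMSO above a set limit, roughly screen mean plus 3 SD (cut at about 180% in these data); inconclusive means fewer than 70 cells counted for a yeast strain; inactive means the rest.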
# Test: modulators of MEP2-GFP levels in yeast, primary screen, S. cerevisiae, multiplex flow cytometry, MLPCN library (AID 2016);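 further: median GFP fluorescence of the barcode-gated MEP2-GFP cells per well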
# Conditions: S. cerevisiae MEP2-GFP strain, 3 h, at 10 µM, hits give high values
row,SMILES,GFP response vs DMSO
1,Cc1cccc2c(CCN)c[nH]c12,105%
2,C/C(CCc1c[nH]c2ccccc12)=N\O,105%
3,COC1=CC=C2[C@H]3Cc4ccc(OC)c5c4[C@@]2(CCN3C)C1O5 (stereo not given in full),106%
4,CCCOC(=O)C1C2c3ccccc3C(c3ccccc32)C1C(=O)O (stereo not given),99.1%
5,NCCc1c[nH]c2ccc(O)cc12,206% [may fluoresce violet] (active)
